Screen size: about 5,500 compounds; about 2,000 (36%) were called active. About 18% were inconclusive and are not listed. No stated cut-off is given here; in the data, active means normalized growth mostly below about 0.91 (no sharp cut-off); inconclusive means no clear call, values can overlap the other calls; inactive means mostly above about 0.92. Some of the results follow.
Experiment: chemical genetic growth profiling, strain panel (AID 1159580);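 further: tested at 20 µM; growth read once vehicle control cultures reached saturation at 30 °C; 1 = growth at the plate median or of vehicle wells; lower values mean less growth of the strain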
Conditions: S. cerevisiae deletion strains, growth OD

Measured: normalized growth

Cn1c([N+](=O)[O-])cnc1COC(N)=O
inactive: locus YAL013W, strain DEP1, active compounds read low 1.01 | locus YAL021C, strain ccr4, active compounds read low 1.01 | locus YAL026C, strain drs2, active compounds read low 1.02 | locus YAL030W, strain snc1, active compounds read low 1 | locus YBL061C, strain skt5, active compounds read low 1.01 | locus YBR009C, strain hhf1, active compounds read low 0.978 | locus YBR021W, strain FUR4, active compounds read low 1.02 | locus YBR023C, strain chs3, active compounds read low 1.01 | locus YBR171W, strain sec66, active compounds read low 1.01 | locus YBR229C, strain ROT2, active compounds read low 1.01 | locus YBR231C, strain swc5, active compounds read low 0.992 | locus YBR279W, strain paf1, active compounds read low 1 | locus YCL011C, strain gbp2, active compounds read low 1.01 | locus YCL016C, strain dcc1, active compounds read low 1.01 | locus YCL029C, strain bik1, active compounds read low 0.993 | locus YCL069W, strain vba3, active compounds read low 0.987 | locus YCR088W, strain abp1, active compounds read low 1.01 | locus YDL005C, strain med2, active compounds read low 1.01 | locus YDL035C, strain GPR1, active compounds read low 1.02 | locus YDL040C, strain nat1, active compounds read low 0.997 | locus YDL074C, strain BRE1, active compounds read low 1.02 | locus YDL101C, strain DUN1, active compounds read low 1.02 | locus YDL134C, strain PPH21, active compounds read low 1 | locus YDL185W, strain tfp1, active compounds read low 0.978 | locus YDL192W, strain arf1, active compounds read low 0.984 | locus YDR001C, strain nth1, active compounds read low 1 | locus YDR069C, strain doa4, active compounds read low 0.984 | locus YDR101C, strain arx1, active compounds read low 0.986 | locus YDR137W, strain rgp1, active compounds read low 1.04 | locus YDR150W, strain NUM1, active compounds read low 1 | locus YDR159W, strain sac3, active compounds read low 0.983 | locus YDR162C, strain NBP2, active compounds read low 1.01 | locus YDR195W, strain ref2 1.01 | locus YDR297W, strain sur2, active compounds read low 1.02 | locus YDR318W, strain mcm21, active compounds read low 0.985 | locus YDR334W, strain swr1, active compounds read low 1 | locus YDR335W, strain msn5, active compounds read low 1.01 | locus YDR388W, active compounds read low 0.992 | locus YDR392W, strain spt3, active compounds read low 1.04 | locus YDR502C, strain sam2, active compounds read low 0.989 | locus YEL003W, strain gim4, active compounds read low 0.999 | locus YEL037C, strain rad23, active compounds read low 0.998 | locus YEL061C, strain CIN8 (second series), active compounds read low 1 | locus YEL061C, strain CIN8, active compounds read low 1.01 | locus YER015W, strain faa2, active compounds read low 1.01 | locus YER016W, strain bim1, active compounds read low 1.02 | locus YER110C, active compounds read low 0.988 | locus YER111C, strain swi4, active compounds read low 0.998 | locus YER155C, strain BEM2 (second series), active compounds read low 1.02 | locus YER155C, strain BEM2, active compounds read low 1 | locus YER167W, strain BCK2, active compounds read low 1.01 | locus YFR010W, strain ubp6, active compounds read low 0.983 | locus YGL078C, strain dbp3, active compounds read low 0.987 | locus YGL086W, strain mad1, active compounds read low 0.998 | locus YGL167C, strain pmr1, active compounds read low 1 | locus YGL173C, strain kem1, active compounds read low 1 | locus YGL227W, strain vid30, active compounds read low 1.01 | locus YGL240W, strain doc1, active compounds read low 1 | locus YGL248W, strain PDE1, active compounds read low 1.01 | locus YGL253W, strain hxk2, active compounds read low 1.01 | locus YGR078C, strain PAC10, active compounds read low 1.01 | locus YGR135W, strain pre9, active compounds read low 0.983 | locus YGR252W, strain gcn5, active compounds read low 0.981 | locus YHR013C, strain ard1, active compounds read low 1.04 | locus YHR027C, strain rpn1, active compounds read low 1.02 | locus YHR030C, strain SLT2, active compounds read low 1.01 | locus YHR079C, strain IRE1 (second series), active compounds read low 0.991 | locus YHR079C, strain IRE1, active compounds read low 1 | locus YHR094C, strain hxt1, active compounds read low 0.986 | locus YHR129C, strain ARP1, active compounds read low 1 | locus YHR142W, strain chs7, active compounds read low 1.01 | locus YHR200W, strain rpn10, active compounds read low 0.986 | locus YIL066C, strain RNR3, active compounds read low 1.02 | locus YIL073C, strain SPO22, active compounds read low 1.03 | locus YIL125W, strain kgd1, active compounds read low 0.987 | locus YIR030C, strain dcg1, active compounds read low 0.994 | locus YJL092W, strain hpr5, active compounds read low 1.01 | locus YJL095W, strain BCK1 (second series), active compounds read low 1.01 | locus YJL095W, strain BCK1, active compounds read low 1.02 | locus YJL115W, strain asf1, active compounds read low 0.999 | locus YJL129C, strain trk1, active compounds read low 1.02 | locus YJL134W, strain LCB3, active compounds read low 1 | locus YJL154C, strain vps35, active compounds read low 1.01 | locus YJL164C, strain tpk1, active compounds read low 0.993 | locus YJL166W, strain qcr8, active compounds read low 0.988 | locus YJL168C, strain set2, active compounds read low 0.986 | locus YJL187C, strain SWE1 (second series), active compounds read low 1.02 | locus YJR043C, strain POL32, active compounds read low 1.02 | locus YJR066W, strain TOR1, active compounds read low 0.954

Source: PubChem BioAssay AID1159580 (chemical genetic matrix, 2015)
